Assay outcomes as filed in PubChem BioAssay.
A selection: hits, their analogues and other compounds. The true share with any hit is near 1.3%.
EPAC2 agonist = qHTS for Agonist of cAMP-regulated guanine nucleotide exchange factor 4 (EPAC2): primary screen; Rap guanine nucleotide exchange factor 4 (Homo sapiens), Q8WZA2; EPAC2 activation, biochemical qHTS; response scale: 100% = 6.5 mM cAMP response; Potency, µM (top dose mostly 154 µM), for inactives: at the highest dose activation, usual class: activators; actives 0.079% (n = 360,000); also: nearly all actives have a fitted effect of over 50% in size
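EPAC2 (100 nM) mixed with Rap1B loaded with BODIPY-GDP (250 nM) plus 50 uM unlabeled GDP; compounds pinned in, 5 min RT, then read every 5 min for 30 min (ex 480, em 540 nm). Normalized to cAMP control.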
BRCA1 expr up = qHTS Assay to Identify Small Molecule Activators of BRCA1 Expression. MCF7-BRCA1-FFLuc reporter, luminescence, 48 h; response scale: scaled: vehicle 0%, 10 µM genistein 100%. Potency, µM (doses to about 46.1 µM), for inactives: top-dose activation, actives largely listed as activators. actives 1.1% (n = 380,000); also: nearly all actives have a fitted effect of over 80% in size
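Using MCF7 cells harboring a BRCA1 firefly luciferase reporter, plated 2 h before compound pinning, the screen measured luminescence after 48 h incubation. Responses were normalized to DMSO and 10 microM genistein, then fitted for concentration-effect.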
EPAC2 antagonist = qHTS for Antagonist of cAMP-regulated guanine nucleotide exchange factor 2 (EPAC2): primary screen. Potency, µM (series often up to 114 µM), for inactives: at the top dose activity, negative = inhibition, actives largely listed as inhibitors. Rap guanine nucleotide exchange factor 4 (Homo sapiens), Q8WZA2. actives 0.18% (n = 360,000). EPAC2 GEF exchange of Rap1B-BODIPY-GDP, fluorescence. AID 720708, 2013; also: % is scaled to controls: 0 for no effect and ±100 for the full control effect; nearly all actives have a fitted effect of over 45% in size
EPAC1 agonist = qHTS for Agonist of cAMP-regulated guanine nucleotide exchange factor 3 (EPAC1): primary screen. Potency, µM (titrated, usually from 154 µM), for the others: at the highest dose activation, hits mostly activators. EPAC1 agonist qHTS, biochemical assay; response scale: 100% = response to 6.5 mM cAMP. Rap guanine nucleotide exchange factor 3 (Homo sapiens), O95398. actives 0.073% (n = 360,000). AID 720707, 2013; also: nearly all actives have a fitted effect of over 60% in size
Target sequence (O95398 whole entry, looked up): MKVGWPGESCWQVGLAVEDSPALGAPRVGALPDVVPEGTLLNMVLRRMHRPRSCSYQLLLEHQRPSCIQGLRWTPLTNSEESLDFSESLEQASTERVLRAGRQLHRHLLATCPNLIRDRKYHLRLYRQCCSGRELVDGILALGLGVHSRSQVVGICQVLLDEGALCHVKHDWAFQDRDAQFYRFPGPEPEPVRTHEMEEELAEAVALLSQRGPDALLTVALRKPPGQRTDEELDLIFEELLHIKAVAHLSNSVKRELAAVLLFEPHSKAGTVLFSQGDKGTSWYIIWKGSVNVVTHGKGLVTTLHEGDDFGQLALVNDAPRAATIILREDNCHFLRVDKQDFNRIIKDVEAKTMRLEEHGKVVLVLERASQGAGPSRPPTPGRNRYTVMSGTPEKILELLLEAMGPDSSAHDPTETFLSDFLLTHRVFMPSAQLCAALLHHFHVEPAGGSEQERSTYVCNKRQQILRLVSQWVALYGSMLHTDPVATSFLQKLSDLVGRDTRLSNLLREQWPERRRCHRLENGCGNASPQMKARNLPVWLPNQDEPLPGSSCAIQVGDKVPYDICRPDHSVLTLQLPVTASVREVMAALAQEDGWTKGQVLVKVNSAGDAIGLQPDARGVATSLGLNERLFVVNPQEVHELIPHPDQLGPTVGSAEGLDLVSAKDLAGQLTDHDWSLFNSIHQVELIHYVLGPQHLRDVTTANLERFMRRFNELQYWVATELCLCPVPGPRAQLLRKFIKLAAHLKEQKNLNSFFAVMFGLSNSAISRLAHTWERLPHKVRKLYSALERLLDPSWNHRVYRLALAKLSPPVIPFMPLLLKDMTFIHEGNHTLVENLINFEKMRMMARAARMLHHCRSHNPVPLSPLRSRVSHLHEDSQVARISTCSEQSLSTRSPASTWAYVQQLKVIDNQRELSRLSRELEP
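EPAC1 100 nM, Rap1B–BODIPY-GDP 250 nM, unlabeled GDP 50 uM; compound titration; 5 min RT; kinetic read ex480/em540 at 5-min intervals ×30 min; data normalized to 6.5 mM cAMP agonist control.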
RGS4 inh = Inhibitors of Regulator of G Protein Signaling (RGS) 4: qHTS; Regulator of G-protein signaling 4 (Homo sapiens), P49798; Transcreener GDP fluorescence polarization, RGS4-accelerated GTP hydrolysis; Potency, µM (highest dose often 114 µM), inactives show at the top dose activity change, negative = inhibition, hits mostly inhibitors; actives 0.039% (n = 390,000); AID 504845, 2011; also: % is scaled to controls: 0 for no effect and ±100 for the full control effect; nearly all actives have a fitted effect of over 75% in size
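MLSMR compounds (23 nl, pin-transferred) preincubated 10 min at room temperature with a 500nM (2x) first reagent, then RGS4 at 900nM (2x) plus Transcreener GDP mix added; fluorescence polarization (620/688 nm) read before and after 90 min at 30 °C.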
EPAC1 antag = qHTS for Antagonist of cAMP-regulated guanine nucleotide exchange factor 3 (EPAC1): primary screen. EPAC1 GEF assay, Rap1b-BODIPY-GDP exchange fluorescence. Rap guanine nucleotide exchange factor 3 (Homo sapiens), O95398. actives 0.14% (n = 360,000). AID 720709, 2013. Potency, µM (doses to about 115 µM), for inactives: top-dose activity change, negative = inhibition, actives largely listed as inhibitors;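 also: plate controls were vehicle for no effect and positive control for full effect; nearly all actives have a fitted effect of over 50% in size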
* marks the source's active call; other numbers are inactive results; i = inactive; ? = inconclusive; / = no result given; ! = a repeat was not active; [ ] = another dose, or the depositor's remark. Calls follow the shape of the dose curve; as a rule, active = well fitted curve in the direction sought with a large enough effect; inconclusive = small, poorly fitted or top-dose-only effect, or another doubt; inactive = no such curve, though single readings can be large; an effect the other way counts as inactive or inconclusive. Potency is read from the fitted curve at half-maximal effect.

SMILES	EPAC2 agonist	BRCA1 expr up	EPAC2 antagonist	EPAC1 agonist	RGS4 inh	EPAC1 antag
CC(C)(C)c1ccc(NC(=O)C2=CC=CN3CCS(=O)(=O)N=C23)cc1	0%	10µM*	-9%	-4%	-11%	0%
O=C(COC(=O)C1CC1)Nc1ccc(N=Nc2ccccc2)cc1	1%	2.5µM*	-5%	-10%	3%	-9%
O=C(Cc1nc2ccccc2[nH]c1=O)c1ccccc1	?	5.6µM*	32%	1%	-15%	3%
CCN(CC)c1ccc2cc(-c3nc(-c4ccc(Cl)cc4Cl)cs3)c(=O)oc2c1	/	/	/	/	16%	/
Cc1ccccc1C(=O)/C(C#N)=N/Nc1c(C)n(C)n(-c2ccccc2)c1=O	-68%	-86%	79µM*	-11%	-5%	-7%
COc1cccc(NC(=O)C2CCC(CNS(=O)(=O)c3ccc4c(c3)CCCC(=O)N4)CC2)c1 (configuration not stated)	/	-55%	/	/	-21%	/
COc1ccc(Oc2cnc3ccccc3n2)cc1	4%	11µM*	2%	8%	-7%	-11%
S=C(NCCc1ccccc1)Nc1cccc2cnccc12	2%	-28%	3%	6%	-30%	-13%
CC1CCCN(c2ncnc3c2nc2n3CCCCC2)C1 (configuration not stated)	/	11µM*	/	/	-16%	/
CC(N=c1ccccn1C(=O)Nc1ccc(Cl)cc1)c1ccco1 (configuration not stated)	4%	10µM*	0%	6%	12%	4%
CCc1nnc(NC(=O)c2ccc(OC)cc2OC)s1	7%	-46%	-4%	10%	23%	-22%
CCOc1ccc(NC(=O)Nc2ccccc2SC)cc1	10%	2.8µM*	-5%	-2%	15%	5%
CC(C)(C)c1ccc(/C=N/NC(=O)C2CCCC2)cc1	4%	5.6µM*	-18%	-3%	7%	0%
Cc1ccsc1CN(C(=O)COc1ccc(Br)cc1)C1CCS(=O)(=O)C1 (configuration not stated)	/	/	/	/	-20%	/
Cc1nc(CSc2ccc(Cl)cc2)cc(NCc2ccccc2)n1	17%	?	2%	17%	-16%[11.4 µM]	4%
Cc1ccc(N/C=C/C(=O)c2ccc(C)cc2)cc1	-2%	113%	6%	5%	4%[11.4 µM]	2%
Cc1cnc(NC(=O)c2ccc3c(c2)C(=O)N(Cc2cccnc2)C3=O)s1	-4%	-1%	9%	3%	-27%	18%
Cc1ccc(Cn2ccc(NC(=O)c3noc4c3CCCC4)n2)cc1	-3%	5.6µM*	-10%	5%	-27%	16%
Cc1cc(Sc2ccc(Cl)cc2)nc2ccccc12	/	/	/	/	23%	/
Cc1nnc(SCc2cccc3ccccc23)s1	21%	1.3µM*	?	2%	-15%	-12%
N[C@@H](Cc1cc(I)c(Oc2ccc(O)c(I)c2)c(I)c1)C(=O)O	-3%	-32%	?	-23%	-43%	50µM*!
CCc1nc(N=Nc2c(O)[nH]c3ccccc23)c2c3c(sc2n1)CCC3	-10%	-14%	3%	0%	-11%	-8%
CC(=O)N1N=C(c2cccc(NS(C)(=O)=O)c2)CC1c1ccc2c(c1)OCO2 (configuration not stated)	20%	34%	?	12%	4%	9%
CCCN1C(=O)/C(=C/C=C2\N(CC)c3ccccc3C2(C)C)SC1=S	-12%	-26%	21%	22%	-6%	17%
CCc1nc2ccc(C(=O)N(C)CC(=O)Nc3ccccc3C(F)(F)F)cc2nc1CC	5%	-18%	-2%	-10%	8%	16%
SMILES	EPAC2 agonist	BRCA1 expr up	EPAC2 antagonist	EPAC1 agonist	RGS4 inh	EPAC1 antag
COc1ccc(OCc2cc(C(=O)N[C@H]3CCCCNC3=O)no2)c(Cl)c1	12%	77%	6%	-3%	-22%	11%
Cc1nn(C)c(C)c1CNC(=O)Nc1cccc(Cl)c1	7%	4µM*	-3%	1%	0%	-2%
CCCn1cnc2cc(NCc3ccccn3)ccc21	14%	4µM*	16%	11%	-12%	-1%
COc1ccc(/C=C2/SC(=O)N(CCC(=O)Nc3ccc(S(=O)(=O)Nc4nccs4)cc3)C2=O)cc1	14%	19%	-1%	-10%	10%	50µM*
O=C(NCCCc1ccccc1)C1CCN(C(=O)N2CCOc3ccc(Cl)cc32)CC1	/	/	/	/	8%	/
COCCN=c1scc(-c2cccs2)n1/N=C/c1ccc(O)c(O)c1O	13%	-2%	0%	1%	-44%	56µM*
Cc1ccc(C(=O)O)cc1NC(=S)NC(=O)c1ccc(-c2ccc(Cl)cc2)o1	-1%	19%	-8%	9%	-15%[11.4 µM]	5%
O=C(Cc1ccccc1)N1CCc2ccccc21	3%	?	-1%	8%	20%	1%
CCN(CC)c1ccc2cc(C(=O)c3cccs3)c(=O)oc2c1	79µM*	52%	i	56µM*	/	322%
CCCCOc1ccc(/C(N)=N/O)cc1	-9%	11µM*	7%	-5%	13%	9%
Cc1ccc2nc(NC(=O)Cc3cccs3)sc2c1	5%	66%	-1%	6%	15%	4%
COc1ccc2c(c1)CC/C(=C/c1ccccn1)C2=O	3%	13µM*	-16%	4%	-11%	0%
Nc1nnc(SCc2cn3cc(Cl)ccc3n2)s1	4%	65%	-2%	-4%	24%	-12%
CCOC(=O)C1CCN(C(=O)c2cc3cc(C)ccc3[nH]2)CC1	2%	2.8µM*	-8%	5%	-1%	-4%
